A selection: hits, their analogues and other compounds. The true share with any hit is near 2.9%.
Beta2AR agonist = beta2AR agonists driving receptor internalization, primary screen, cell-based, FAP fluorogen, flow cytometry; Beta-2 adrenergic receptor (Homo sapiens), P07550; response, % (test concentration not listed); actives 0.43% (n = 340,000); Am2.2-beta2AR cells;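 active = response above a set limit, near 3 SD of response in nonfluorescent compounds, cut at about 42% in these data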
Target sequence (P07550 whole entry, looked up): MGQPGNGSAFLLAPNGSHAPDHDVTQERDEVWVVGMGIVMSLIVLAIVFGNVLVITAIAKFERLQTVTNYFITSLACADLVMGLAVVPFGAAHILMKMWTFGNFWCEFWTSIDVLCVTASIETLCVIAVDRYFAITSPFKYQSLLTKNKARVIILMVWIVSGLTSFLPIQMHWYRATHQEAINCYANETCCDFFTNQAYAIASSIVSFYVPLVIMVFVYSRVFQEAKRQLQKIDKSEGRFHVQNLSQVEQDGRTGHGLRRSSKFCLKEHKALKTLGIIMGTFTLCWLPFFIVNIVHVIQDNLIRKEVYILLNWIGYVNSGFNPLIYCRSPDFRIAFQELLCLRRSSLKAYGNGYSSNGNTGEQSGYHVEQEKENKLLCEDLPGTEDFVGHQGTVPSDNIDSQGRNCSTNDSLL
MEKK3 PB1 HTS = modulators of MEKK3-MEK5 PB1 binding, primary screen, biochemical, wildtype MEKK3, multiplex bead flow cytometry, Alexa488-MEK5; Mitogen-activated protein kinase kinase kinase 3 (Homo sapiens), Q99759; bead-based flow cytometry, Alexa488-MEK5 binding to MEKK3; actives lie on both sides; 0 = blocked by unlabeled MEK5, 100 = vehicle; binding response (% of control), % at 10 µM; actives 1.4% (n = 290,000);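 active = binding response more than 3 SD above or below the average of its plate-row segment, actives on both sides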;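 also: Alexa488 bead fluorescence after subtracting the streptavidin-only scavenger bead signal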
MEKK2 mut-MEK5 = MEK5 binding signal on mutant MEKK2 PB1, primary screen, biochemical, multiplex bead flow cytometry, Alexa488-MEK5; Alexa488-MEK5 binding to MEKK2 mutant; percent response, % at 10 µM; actives 0.35% (n = 290,000); AID 1530, 2009; in the data active = percent response above about 24%, passing the limit was not always enough
GRK2 aptamer HTS = compounds blocking aptamer binding on GRK2 – biochemical, human GRK2, bead flow cytometry, HTS, primary screen | actives 0.59% (n = 330,000) | Beta-adrenergic receptor kinase 1 (Homo sapiens), P25098 | inhibition of aptamer binding, % at 10 µM | AID 488847, 2010 | FAM-aptamer displacement from GRK2;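 active = inhibition of aptamer binding above 40%, roughly 3 SD of noise, on plates passing a quality check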;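 also: median bead fluorescence of bound FAM aptamer so fluorescent compounds give negative values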
MEKK2 WT-MEK5 = modulators of MEK5 binding to wildtype MEKK2, primary screen, biochemical, multiplex bead flow cytometry, Alexa488-MEK5. Alexa488-MEK5 binding to MEKK2 WT; actives lie on both sides. binding response (% of control), % at 10 µM. actives 1.1% (n = 290,000); in the data active = binding response below about 67% or above about 130%
MEKK2wt confirm = modulators of MEK5 binding to wildtype MEKK2, confirmation, biochemical, single concentration, multiplex bead flow cytometry | shares compounds with MEKK3 PB1 HTS | Alexa488-MEK5 binding to MEKK2 WT; actives lie on both sides | binding response (% of control), % at 10 µM | actives 2.4% (n = 5,900) | AID 1892, 2009; in the data active = binding response below about 16% or above about 210%; inactive = in between
MEKK2mut-MEK5 = mutant MEKK2 PB1-MEK5 binding signal retest – biochemical, single concentration, multiplex bead flow cytometry, confirmation. AID 1893, 2009. actives 2% (n = 5,900). percent response, % at 10 µM. Alexa488-MEK5 binding to MEKK2 mutant. shares compounds with MEKK3 PB1 HTS; in the data active = percent response mostly above about 71%, no sharp cut-off; inactive = mostly below about 38%;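 also: higher means compound restores mutant binding toward wildtype level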
MEKK3-MEK5 inh = MEKK3 wild-type PB1 binding to MEK5, inhibitors, confirmation, biochemical, bead multiplex flow cytometry, single concentration, wildtype; shares compounds with MEKK3 PB1 HTS; Alexa488-MEK5 binding to MEKK3; stronger effect = lower value; binding response (% of control), % at 10 µM; actives 1.8% (n = 5,900);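 active = binding response below 72% of control, or above a set upper limit, though filed actives all read lower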;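 also: 100% = DMSO only wells and 0% = binding blocked by excess unlabeled MEK5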
* marks the source's active call; other numbers are inactive results; . = not tested or not shown; [ ] = another dose, or the depositor's remark.

SMILES	Beta2AR agonist	MEKK3 PB1 HTS	MEKK2 mut-MEK5	GRK2 aptamer HTS	MEKK2 WT-MEK5	MEKK2wt confirm	MEKK2mut-MEK5	MEKK3-MEK5 inh
Cn1c(SCC#N)nc2ccccc2c1=O	-4.6	128.0*	29.0	0.0	116.0	96.0	-12.0	99.0
COc1ccccc1-n1cnnc1SCC(=O)N1CCN(S(=O)(=O)c2ccccc2)CC1	-0.6	103.0	0.0	0.0	107.0	.	.	.
COc1ccc(NS(=O)(=O)c2cc([N+](=O)[O-])ccc2N/N=C/c2c(C)[nH]c3ccccc23)cc1	-389.6	.	.	.	.	.	.	.
N#CCCN(C(=O)CN1CCN(S(=O)(=O)c2ccc3c(c2)OCCO3)CC1)c1ccc(F)cc1	4.7	.	.	0.0	.	.	.	.
Cn1c(CCNC(=O)c2ccccc2)nc2cc(NC(=O)c3ccco3)ccc21	-5.0	102.0	-2.0	5.0	101.0	.	.	.
O=C(Nc1ccccc1C(F)(F)F)c1ccsc1	-6.9	103.0	5.0	2.0	102.0	.	.	.
O=C1c2ccccc2C(=O)N1OCCOCCOCCBr	4.8	1.0*[inhibitor]	-26.0	3.0	-2.0*[inhibitor]	102.0	2.0	102.0
COc1cc(/C=C/c2ccc3cccc(OC)c3n2)c(OC(C)=O)c([N+](=O)[O-])c1	12.9	98.0	-2.0	1.0	93.0	.	.	.
O=C(CN1CCOCC1)Nc1ncc(Cc2cccc(Cl)c2)s1	0.0	152.0*	0.0	1.0	109.0	105.0	3.0	106.0
COc1ccc(N2CC(C)Cn3c2nc2c3c(=O)n(Cc3ccccc3)c(=O)n2C)c(OC)c1 (configuration not stated)	4.4	73.0*[inhibitor]	-2.0	0.0	82.0	98.0	-7.0	105.0
CCN1CCN(S(=O)(=O)c2ccc3ccccc3c2)CC1	0.6	50.0*[inhibitor]	-20.0	0.0	67.0	104.0	2.0	101.0
Oc1ccccc1-c1cc(-c2ccco2)[nH]n1	-1.5	103.0	-1.0	1.0	96.0	.	.	.
Cc1cc(-c2ccc(C(C)C)c(S(=O)(=O)Nc3cc(C)on3)c2)on1	6.5	101.0	-4.0	0.0	98.0	.	.	.
CN1CCc2nc(SCc3ccc(C(C)(C)C)cc3)c(C#N)cc2C1	6.7	110.0	17.0	0.0	142.0*	137.0	20.0	104.0
CCc1cc2ccccc2nc1SCC(=O)Nc1cc(C)on1	5.3	106.0	9.0	0.0	108.0	.	.	.
CC(C)N(C)CCOC(=O)C1COc2ccccc2O1 (configuration not stated)	-0.2	131.0*	28.0	0.0	116.0	93.0	-13.0	92.0
COc1cccc(C2=NO[C@@H]3C(=O)N(Cc4ccccc4)C(=O)[C@H]23)c1OC	-2.9	128.0*	7.0	2.0	116.0	96.0	-4.0	98.0
CCOc1ccc(/C(O)=C2\C(=O)C(=O)N(c3cc(C)on3)C2c2ccccc2OC)cc1 (configuration not stated)	2.5	2.0*[inhibitor]	-31.0	0.0	2.0*[inhibitor]	110.0	8.0	107.0
CCc1ccccc1NC(=O)CNC(=O)c1ccccc1OCc1c(C)noc1C	-2.0	.	.	0.0	.	.	.	.
COc1cccc(NC(=O)CSc2ncc(S(=O)(=O)c3ccccc3)c(=O)[nH]2)c1	3.8	134.0*	29.0	1.0	118.0	101.0	2.0	107.0
CCc1ccc(Nc2n[n+](-c3ccccc3)c(-c3ccc(OCc4ccccc4)cc3)s2)cc1	-1.3	111.0	107.0*	0.0	220.0*	209.0*	82.0*	114.0
Cc1ccc(NC(=O)/C(=C/c2cccc([N+](=O)[O-])c2)NC(=O)C2CCCCC2)c(C)c1	6.3	1.0*[inhibitor]	-21.0	1.0	2.0*[inhibitor]	107.0	3.0	103.0
c1ccc(COc2ccc(-c3sc(Nc4ccccc4)n[n+]3-c3ccccc3)cc2)cc1	.	109.0	38.0*	0.0	221.0*	185.0	55.0	110.0
CCOc1ncccc1C(=O)N=C1SCCN1C(=O)c1cccnc1OCC	-7.7	158.0*	7.0	0.0	140.0	103.0	0.0	108.0
O=C(NCCSc1ccccc1)c1ccccc1Cl	2.5	156.0*	1.0	0.0	110.0	102.0	-2.0	104.0
SMILES	Beta2AR agonist	MEKK3 PB1 HTS	MEKK2 mut-MEK5	GRK2 aptamer HTS	MEKK2 WT-MEK5	MEKK2wt confirm	MEKK2mut-MEK5	MEKK3-MEK5 inh
Cc1ccc(S(=O)(=O)N2CCCN(S(=O)(=O)c3ccc(C)cc3)CC2)cc1	2.2	36.0*[inhibitor]	-20.0	0.0	48.0	102.0	2.0	101.0
CN(C(=O)c1cccc(NC(=O)Cc2ccc(NC(=O)C3CCN(C(=O)C4CC4)CC3)cc2)c1)C1CCCC1	2.7	.	.	.	.	.	.	.
COc1ccc(S(=O)(=O)N2CCOCC2)cc1NC(=O)c1ccc(=O)[nH]c1	-3.1	.	.	.	.	.	.	.
CCOc1cc(CNCCO)cc(Br)c1OCc1ccccc1Cl	30.7	102.0	12.0	0.0	142.0*	148.0	33.0	104.0
Cc1ccc(S(=O)(=O)NCCCCCC(=O)N(C)C)cc1	2.2	71.0*[inhibitor]	-11.0	3.0	77.0	105.0	6.0	106.0
COc1ccccc1N1CCN(C(=O)c2ccc(Cl)c(S(=O)(=O)N3CCOCC3)c2)CC1	4.3	106.0	7.0	3.0	110.0	.	.	.
CCOc1ccccc1N(CC(=O)NCCSc1ccccc1)S(C)(=O)=O	6.0	132.0*	1.0	0.0	119.0	103.0	0.0	107.0
CC(=O)Nc1ccc(S(=O)(=O)Nc2nc3cc4c(cc3nc2Cl)OCCO4)cc1	9.1	95.0	-4.0	0.0	98.0	.	.	.
COc1ccc(Nc2nnc(-c3ccncc3)s2)cc1Cl	-11.4	102.0	9.0	0.0	108.0	.	.	.
CCOC(=O)N1CCN(C(=O)CN(C)S(=O)(=O)c2ccc(OCC)cc2)CC1	4.0	105.0	-5.0	5.0	105.0	.	.	.
Cc1ccc(C(=O)NCCN2C3=NC[C@@H](Cc4ccccc4)N3C[C@H]2Cc2ccc(O)cc2)cc1Br	3.1	107.0	52.0*	.	185.0*	200.0	56.0	113.0

High-throughput results: PubChem BioAssay, NMMLSC
